Hits are enriched below; roughly 2.9% of the tested compounds scored in any of these assays.
SMARCA2 activ: activators of SMARCA2 function; AID 652017; MG213 cells, MMTV-luciferase reporter, dexamethasone, overnight; activation, % at 9.1 µM; 370,000 tested, 1% active; in the data active = activation above about 7.8%;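 also: 0% = vehicle wells and 100% = reference activator wells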
proKLK7 act: activators of human kallikrein-7 zymogen | P49862 | purified proKLK7, EDANS-DABCYL substrate fluorescence; 100% is mature enzyme control, 0% vehicle | activation, % at 7 µM | 370,000 tested, 0.9% active | AID 652039;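 active = activation above the mean of all tested compounds plus 3 SD, computed per campaign excluding outliers beyond control limits, cut at about 13% in these data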
Target sequence (P49862 whole entry, looked up): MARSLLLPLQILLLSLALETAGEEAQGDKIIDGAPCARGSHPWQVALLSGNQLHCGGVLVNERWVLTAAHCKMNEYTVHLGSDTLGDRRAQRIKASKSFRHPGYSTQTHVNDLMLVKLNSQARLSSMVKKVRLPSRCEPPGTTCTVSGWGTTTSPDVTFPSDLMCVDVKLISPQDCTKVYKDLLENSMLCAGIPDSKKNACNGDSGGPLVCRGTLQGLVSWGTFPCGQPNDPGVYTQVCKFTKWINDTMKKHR
GAA850 FXN act: activators of GAA850 frataxin (FXN) promoter | HEK293 lucGAA850 FXN promoter luciferase reporter, 24 h; percent of 10 µM SAHA response | activation, % at 6 µM | 360,000 tested, 0.56% active;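 active = activation above the average of all compounds screened plus 3 SD, cutoff fixed separately per campaign, cut at about 7.5% in these data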;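 also: 0% = DMSO wells and 100% = 10 µM SAHA wells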
FAS-TE inh: blocks the thioesterase domain of human fatty acid synthase. 360,000 tested, 0.67% active. AID 602261. P49327. recombinant FAS-TE, OMFH fluorogenic substrate, fluorescence endpoint. inhibition, % at 15 µM;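 active = compounds whose normalised, plate-corrected inhibition of enzyme fluorescence in the single-dose primary screen is 50% or more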;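 also: 0% = DMSO with enzyme and 100% = substrate without enzyme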
FAS-TE conf: FAS thioesterase (human) inhibition, confirmation | inhibition, % at 15 µM | 2,300 tested, 45% active | AID 624325 | shares compounds with FAS-TE inh | recombinant FAS-TE, OMFH fluorogenic substrate, fluorescence;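 active = compounds inhibiting the enzyme by at least 50% at 15 µM in any one of the replicates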;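 also: 0% = enzyme with DMSO only and 100% = wells lacking enzyme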
An asterisk follows results filed as active; nt = no result given.

SMILES | SMARCA2 activ | proKLK7 act | GAA850 FXN act | FAS-TE inh | FAS-TE conf
O=[N+]([O-])c1ccc(CSc2ccc(S(=O)(=O)N3CCOCC3)cn2)cc1 | 0 | -1 | 1 | 53* | 55*
CC(=O)Nc1sc2c(c1C#N)CCCC2 | -2 | 0 | 4 | -6 | nt
CCNC(=O)C1CCCN(Cc2ccc3ccccc3c2Br)CC1 (stereo unspecified) | nt | nt | -1 | -3 | nt
Cc1ccc(Nc2nnc(-c3ccc(N4CCOCC4)c([N+](=O)[O-])c3)c3ccccc23)cc1 | -3 | 0 | 3 | 64* | 13
CC(C)(C)S(=O)(=O)N1Cc2cc(=O)n(Cc3ccccc3)c(CCO)c2[C@@H]1CCO | -2 | 0 | 3 | -13 | nt
CCOc1ccccc1NC(=O)N1CCCC1C(=O)NCc1cccs1 (stereo unspecified) | -3 | 0 | 0 | -1 | nt
COc1ccc(/C=C(/NC(=O)c2ccccc2)C(=O)N2CCCCC2)cc1 | 0 | 0 | 2 | -1 | nt
CN(CCO)S(=O)(=O)c1ccc2c(c1)C(=NNC(N)=O)c1cc(S(=O)(=O)N(C)CCO)ccc1-2 | -1 | 0 | 0 | -3 | nt
CCc1ccc([C@H]2[C@@H]3C(=O)C[C@@H]4C(=O)N(c5ccccc5)C(=O)[C@@H]4[C@@H]3CN2S(=O)(=O)c2ccc(C)cc2)cc1 | -4 | 1 | nt | 33 | nt
COc1ccc(NC(=O)Nc2cccc3c2O[C@H](CN(C)C(=O)Nc2ccc(C(F)(F)F)cc2)[C@@H](C)CN([C@H](C)CO)C3=O)cc1 | nt | nt | -4 | 52* | 56*
CCn1ccnc1C(O)c1cccc(OC)c1 (stereo unspecified) | 1 | 1 | 1 | -8 | nt
Cc1cccc2cc(CN(Cc3cccs3)S(=O)(=O)c3ccc4c(c3)OCCO4)c(=O)[nH]c12 | -3 | 0 | -1 | 73* | 26
COc1ccc(N(C)S(=O)(=O)c2cccc(C(=O)N3CCN(S(=O)(=O)c4ccc(C)cc4)CC3)c2)cc1 | -2 | -1 | -1 | 52* | 5
Cc1cccc(NC(=O)CSc2nc3c(oc4ccccc43)c(=O)n2-c2ccccc2)c1 | -3 | -1 | -3 | 57* | 35*
Cc1cccc(OCC(=O)NCCCNC(=O)c2cccnc2)c1 | -2 | 0 | 1 | -2 | nt
CC(C)(C)NC(=O)NC(=O)CN1c2cccc3cccc(c23)S1(=O)=O | -1 | 1 | 0 | 3 | nt
COc1ccc2ccccc2c1/C=N/NC(=S)Nc1cc(S(=O)(=O)N2CCOCC2)ccc1N1CCOCC1 | -2 | -2 | 3 | 92* | 27
CCC(CC)(CC(=O)Nc1cccc(/C=C/c2nc(C3CCC3)cs2)c1)C(=O)O | 2 | 2 | nt | nt | nt
O=C(CCC(=O)Nc1ccccc1Cl)NNS(=O)(=O)c1ccc(Cl)cc1 | -1 | 0 | 0 | 1 | nt
CCOc1ccc(N(CC(=O)N/N=C/c2ccccn2)S(=O)(=O)c2ccc(Cl)cc2)cc1 | -1 | 0 | 0 | 61* | 66*
CCCC12CN(C(=O)c3ccc([N+](=O)[O-])cc3)CC(C)(CN(C(=O)c3ccc([N+](=O)[O-])cc3)C1)C2=O | -1 | 1 | -1 | 55* | 62*
Cc1[nH][nH]c(=O)c1[C@@H](c1ccccc1[N+](=O)[O-])C(C#N)C#N | -4 | -1 | 0 | 2 | nt
Cc1ccc(C(=O)Nc2ccccc2-c2ccccc2)cc1[N+](=O)[O-] | -1 | 0 | 2 | 22 | nt
CCn1cc(C(=O)NCCC2=CCCCC2)c(=O)c2cc(S(=O)(=O)N(C)C)ccc21 | -1 | 0 | 1 | 80* | 82*
NC(=O)c1cc2ccccc2oc1=NCc1ccccc1 | 0 | 2 | 2 | -2 | nt
SMILES | SMARCA2 activ | proKLK7 act | GAA850 FXN act | FAS-TE inh | FAS-TE conf
N#Cc1ccc(-c2cccnc2)nc1SCc1ccc(Cl)cc1Cl | -2 | -2 | 4 | 55* | 16
O=C(Nc1ccc(N2CCN(C(=O)c3ccco3)CC2)cc1)C(c1ccccc1)c1ccccc1 | -4 | 0 | 2 | 14 | nt
COc1ccc(S(=O)(=O)N2CCCCC2)cc1NC(=O)c1ccccc1 | -2 | 1 | 0 | -6 | nt
C/C(=C/CCC(C)[C@H]1CC[C@@]2(C)C3=C(CC[C@]12C)[C@@]1(C)CCC(=O)C(C)(C)[C@@H]1CC3)C(=O)O (stereo partly specified) | -1 | 1 | 3 | 74* | 3
C[C@H]1CN([C@@H](C)CO)C(=O)c2cc(NC(=O)Nc3cccc4ccccc34)ccc2O[C@@H]1CN(C)Cc1ccc(-c2ccccc2)cc1 | 0 | -4 | -1 | 60* | 16
CCOC(=O)C1=C(C)N(CCCCCC(=O)O)C(=O)NC1c1cccc([N+](=O)[O-])c1 (stereo unspecified) | 0 | 0 | 0 | -1 | nt
COc1ccc(C(NCC(=O)Nc2c(C)cccc2C)c2ccccc2)cc1 (stereo unspecified) | -3 | 0 | 1 | 5 | nt
CCc1nc2c(OCc3ccc(Cl)cc3)cccn2c1N(C=O)Cc1ccccc1 | -2 | 0 | 1 | 64* | 71*
CC(C)(C)c1ccc(C(=O)NCC(=O)OCc2ccc([N+](=O)[O-])cc2)cc1 | -2 | 0 | 0 | 71* | 83*
COC(=O)c1cc(C(=O)NCCN2C(=O)S/C(=C\c3cccs3)C2=O)cc([N+](=O)[O-])c1 | -2 | 0 | 4 | 60* | 5
COC(=O)CSc1nnc(C)n1-c1cccc(C#N)c1 | 2 | 0 | -1 | -3 | nt
COC(=O)CSc1nc2ccc(C)cc2[nH]1 | 3 | 0 | -1 | -8 | nt
O=C(NC(=S)Nc1ccccc1)c1cc([N+](=O)[O-])ccc1N1CCOCC1 | 1 | 0 | 1 | 58* | 51*
O[C@H]1C[C@H](c2ccc(Cl)cc2)N(CC2CCCCC2)C[C@@H]1n1cc(C2CC2)nn1 | -3 | 0 | 2 | 59* | 56*
Cc1cc(-c2csc(N)n2)c(C)n1C | -1 | 1 | 0 | -82 | nt
C/C=C/C=C/C(=O)OC(C)C(=O)Nc1cc([N+](=O)[O-])ccc1OC (stereo unspecified) | -5 | 1 | -1 | 73* | 60*
COc1cc2c(cc1OC)C(c1ccccc1)CC2=O (stereo unspecified) | -2 | 0 | 2 | -2 | nt
CC(C)COc1ccc(C(=O)N/C(=C\c2cccc([N+](=O)[O-])c2)C(=O)OC(C)C)cc1 | 2 | -1 | -2 | 48 | nt
CN1C2C=CC(=O)C1C1C(=O)N(c3ccccc3)C(=O)C12 (stereo unspecified) | 0 | 0 | nt | -5 | nt
Cc1ccc(NC(=S)N=Nc2c(O)n(C)c3ccc(S(=O)(=O)N4CCOCC4)cc23)cc1 | -6 | 0 | 0 | 59* | 27
CC#CCN1c2ccccc2[C@]23C[C@@H](C(=O)OC)N(C(=O)c4cc(C)oc4C)C2=NC(C(=O)OC)=C(C(=O)OC)[C@H]13 | 1 | 1 | -4 | 59* | 19

Assay outcomes (PubChem BioAssay)
